The values below come from PubChem BioAssay (EPA / NIEHS).

Usually AC50 stands for the concentration giving half of the maximal activity seen.

The source made the active and inactive calls. The calls were made as follows: active = hit-call score of the fitted dose curve at least 0.9, where 1 is the maximum; inactive = score below 0.9.

Experiment [1] in a line: ATG_E_Box_CIS: Attagene CIS-FACTORIAL HepG2 Assay for human Enhancer Box (E-box) (AID 2282936). Conditions: HepG2 E-box cis-reporter transcription, actives raise or lower the signal. In outline:
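HepG2 cells transiently transfected with multiplexed cis-element reporter units, dosed 24 h; reporter mRNA quantified by RT-PCR, 6-FAM labelling, HpaI digestion and capillary electrophoresis. E-box (USF1) signal fitted bidirectionally vs DMSO.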

Experiment [2] is described as follows: ATG_M_61_CIS: Attagene CIS-FACTORIAL HepG2 Assay for M61 Transcription Factor (Internal Marker) (AID 2282937). The conditions noted are these: HepG2 Attagene CIS-FACTORIAL M61 internal marker reporter; actives raise or lower the signal. Summed up:
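Transfect HepG2 with MRTUs; dose 24 h; isolate RNA; reverse-transcribe with DNase I treatment; PCR-amplify, FAM-label and cut with HpaI for 2 h at 37 C; resolve by CE. Bidirectional fitting against DMSO.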

The nature of experiment [3]: ATG_EGR_CIS: Attagene CIS-FACTORIAL HepG2 Assay for human Early Growth Response 1 (EGR1) (AID 2282938). The conditions noted are these: HepG2 Attagene CIS-FACTORIAL EGR reporter mRNA; actives raise or lower the signal. In outline: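 After a 24 h treatment of transiently transfected HepG2 cells, total RNA was reverse-transcribed and reporter sequences PCR-amplified, labelled and run on capillary electrophoresis. Reporters sit under cis-regulatory promoters sensing endogenous factors.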

A short description of experiment [4]: ATG_M_19_CIS: Attagene CIS-FACTORIAL HepG2 Assay for M19 Transcription Factor (Internal Marker) (AID 2282939). The conditions noted are these: HepG2 Attagene CIS-FACTORIAL M19 internal marker reporter; actives raise or lower the signal. In outline:
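Chemical-treated HepG2 (24 h) with MRTU constructs; reporter transcripts detected by fluorescent RT-PCR fragment analysis on capillary electrophoresis. Internal background marker, DMSO as baseline.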

A short description of experiment [5]: ATG_ERE_CIS: Attagene CIS-FACTORIAL HepG2 Assay for Estrogen Response Element (ERE) (AID 2282940). Conditions: HepG2 ERE cis-reporter, Attagene RNA transcript; actives raise or lower the signal. In outline: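 Human liver cells (HepG2) bearing transiently transfected, promoter-regulated reporter units were exposed 24 h. Reporter mRNA induction was detected by capillary electrophoresis of labelled RT-PCR products and fitted bidirectionally to DMSO.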

A short description of experiment [6]: ATG_Ets_CIS: Attagene CIS-FACTORIAL HepG2 Assay for human Erythroblast Transformation Specific (ETS) (AID 2282941). Conditions: HepG2 ETS cis-reporter transcription, actives raise or lower the signal. Summed up:
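HepG2 cells transfected with multiple cis-regulated reporter units measuring endogenous ETS-driven transcription, 24 h after dosing. Reporter mRNA quantified by RT-PCR with capillary electrophoresis; bidirectional fit relative to DMSO.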

Experiment [7] deals with Hepatocyte nuclear factor 3-beta (Homo sapiens) (UniProt Q9Y261). In words: ATG_FoxA2_CIS: Attagene CIS-FACTORIAL HepG2 Assay for human Forkhead box A2 (FOXA2) (AID 2282942). The conditions noted are these: HepG2 cis-reporter transcription factor activity, 24 h; actives raise or lower the signal. Summed up: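 24 h dosing of HepG2 bearing cis-reporter constructs; mRNA readout by RT-PCR/CE fluorescence; bidirectional fit, DMSO baseline.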

The nature of experiment [8]: ATG_FoxO_CIS: Attagene CIS-FACTORIAL HepG2 Assay for human Forkhead box O (FoxO) (AID 2282943). The conditions noted are these: HepG2 Attagene cis-reporter, FoxO element, mRNA; actives raise or lower the signal. In outline:
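Transfected HepG2 reporter cells exposed to test chemical for 24 h; reporter RNA measured by reverse transcription, PCR and fluorescent capillary electrophoresis; curves fitted for increases and decreases against DMSO.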

The nature of experiment [9]: ATG_GATA_CIS: Attagene CIS-FACTORIAL HepG2 Assay for human GATA Binding Protein (AID 2282944). The conditions noted are these: HepG2 GATA cis-element reporter, Attagene multiplex mRNA; actives raise or lower the signal. In outline:
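Transfected cis-reporter HepG2 cells were treated with chemicals for 24 hours. Total RNA was then converted to cDNA, amplified with reporter-specific primers and analysed by fluorescent capillary electrophoresis, using DMSO-treated wells as baseline.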

Experiment [10] is described as follows: ATG_GLI_CIS: Attagene CIS-FACTORIAL HepG2 Assay for human Zinc Finger Protein GLI1 (AID 2282945). The conditions noted are these: HepG2, Attagene cis-factorial reporter mRNA, GLI element; actives raise or lower the signal. Summed up:
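Transiently transfected HepG2 cells report endogenous transcription factor activity via cis-element-driven reporter units. After 24 h compound exposure, reporter mRNA was measured by RT-PCR with capillary electrophoresis; bidirectional fitting against DMSO baseline.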

In experiment [11] the target is Bile acid receptor (Homo sapiens) (UniProt Q96RI1). Description: ATG_IR1_CIS: Attagene CIS-FACTORIAL HepG2 Assay for human Nuclear Receptor Subfamily 1 Group H Member 4 (NR1H4), IR1 submotif (AID 2282946). Conditions: IR1 reporter transcription, actives raise or lower the signal. In outline: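 HepG2 cells transiently transfected with multiple cis-promoter-driven reporter units to measure endogenous transcription factor activity; 24 h exposure. Reporter mRNA read by RT-PCR, FAM labelling, HpaI digestion and capillary electrophoresis. Bidirectional fit versus DMSO.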

Experiment [12] can be described thus: ATG_GRE_CIS: Attagene CIS-FACTORIAL HepG2 Assay for human Glucocorticoid Response Elements (GRE) (AID 2282947). The conditions noted are these: HepG2 GRE cis-reporter, Attagene multiplex mRNA; actives raise or lower the signal. Summed up: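 Transiently transfected HepG2 cells carrying GRE cis-reporter units (endogenous TF activity) dosed 24 h; reporter mRNA quantified by RT-PCR, 6-FAM labelling, HpaI digestion and capillary electrophoresis. Bidirectional fit versus DMSO baseline.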

The nature of experiment [13]: ATG_ISRE_CIS: Attagene CIS-FACTORIAL HepG2 Assay for human Interferon Regulatory Factor 1 (IRF1) binding to an Interferon-Stimulated Response Element (ISRE) (AID 2282948). The conditions noted are these: HepG2 ISRE cis-reporter (Attagene), mRNA transcription readout; actives raise or lower the signal. Summed up: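 Transiently transfected HepG2 cells carrying cis-element reporter units, dosed 24 hours. Reporter mRNA quantified by RT-PCR, fluorescent primer extension, HpaI digestion and capillary electrophoresis. Bidirectional fitting relative to DMSO.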

Experiment [14] can be described thus: ATG_M_32_CIS: Attagene CIS-FACTORIAL HepG2 Assay for M32 Transcription Factor (Internal Marker) (AID 2282949).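 Also: background control marker of the multiplexed CIS panel rather than a real target.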 Conditions: HepG2 Attagene cis-factorial M32 reporter, mRNA; actives raise or lower the signal. Summed up:
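HepG2 cells transiently transfected with multiplexed cis-regulated reporter units, dosed 24 h. Reporter mRNA quantified by RT-PCR, 6-FAM labelling, HpaI digestion and capillary electrophoresis; bidirectional fit vs DMSO.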

Experiment [15] is described as follows: ATG_M_06_CIS: Attagene CIS-FACTORIAL HepG2 Assay for M06 Transcription Factor (Internal Marker) (AID 2282950). Conditions: HepG2 Attagene CIS-FACTORIAL M06 internal marker reporter; actives raise or lower the signal. In outline: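 Cells (HepG2, transiently carrying cis-driven reporter units) receive chemical for 24 h before RNA isolation. Reporter cDNA is PCR-amplified, FAM-labelled by primer extension, HpaI-digested and sized on a capillary analyser.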

The target of experiment [16] is Hypoxia-inducible factor 1-alpha (Homo sapiens) (UniProt Q16665). Description: ATG_HIF1a_CIS: Attagene CIS-FACTORIAL HepG2 Assay for human Hypoxia Inducible Factor 1 (HIF1A) (AID 2282951). Conditions: HepG2 Attagene cis-factorial HIF1a reporter transcription; actives raise or lower the signal. Summed up:
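After 24 h chemical exposure of reporter-transfected HepG2 cells, reporter cDNA was PCR-amplified, labelled by 6-FAM primer extension (2 min 95 C, 20 s 68 C, 10 min 72 C), HpaI-cut (2 h, 37 C) and analysed by CE.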

Experiment [17] addresses Hepatocyte nuclear factor 6 (Homo sapiens) (UniProt Q9UBC0). Description: ATG_HNF6_CIS: Attagene CIS-FACTORIAL HepG2 Assay for human Hepatocyte Nuclear Factor 6 (HNF6) (AID 2282952). Conditions: HepG2 Attagene cis-factorial HNF6 reporter transcription; actives raise or lower the signal. In outline:
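HepG2, transient MRTU transfection (cis promoters); 24 h chemical exposure; total RNA → oligo(dT) RT → PCR → 6-FAM labelling → HpaI cut → CE; bidirectional fit vs DMSO.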

In experiment [18] the target is Heat shock factor protein 1 (Homo sapiens) (UniProt Q00613). Description: ATG_HSE_CIS: Attagene CIS-FACTORIAL HepG2 Assay for human Heat Shock Transcription Factor 1 (HSE) (AID 2282953). Conditions: HepG2 HSE cis-reporter, Attagene RNA transcription; actives raise or lower the signal. Summed up:
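Liver-derived HepG2 cells carry transiently introduced multiple reporter units governed by cis promoters. Reporter RNA measured 24 h post-dose through reverse transcription, PCR amplification, fluorescent labelling and capillary electrophoresis, normalised to DMSO.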

The nature of experiment [19]: ATG_MRE_CIS: Attagene CIS-FACTORIAL HepG2 Assay for human Metal Responsive Element (MRE) (AID 2282954). Conditions: HepG2 MRE cis-reporter transcription, Attagene multiplex; actives raise or lower the signal. Summed up: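 HepG2 cells transiently transfected with cis-element-driven reporter units; mRNA measured 24 h after dosing. Reporter transcripts quantified by RT-PCR, FAM labelling, HpaI digestion and capillary electrophoresis; bidirectional fit versus DMSO.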

Hepatocyte nuclear factor 6 (Homo sapiens), sequence (Q9UBC0 whole entry, looked up): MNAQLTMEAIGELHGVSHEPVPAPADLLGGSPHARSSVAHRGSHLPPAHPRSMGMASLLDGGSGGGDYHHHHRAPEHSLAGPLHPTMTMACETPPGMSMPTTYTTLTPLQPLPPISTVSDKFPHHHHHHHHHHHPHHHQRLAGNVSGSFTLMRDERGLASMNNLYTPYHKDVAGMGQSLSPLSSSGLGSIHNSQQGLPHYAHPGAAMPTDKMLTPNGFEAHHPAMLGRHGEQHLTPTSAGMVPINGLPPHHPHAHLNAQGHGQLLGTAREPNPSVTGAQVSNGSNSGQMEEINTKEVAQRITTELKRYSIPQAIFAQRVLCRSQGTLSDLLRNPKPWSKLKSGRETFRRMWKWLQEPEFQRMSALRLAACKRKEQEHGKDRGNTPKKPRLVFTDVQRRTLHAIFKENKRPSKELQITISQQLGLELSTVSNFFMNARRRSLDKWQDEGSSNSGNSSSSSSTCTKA
Hepatocyte nuclear factor 3-beta (Homo sapiens), sequence (Q9Y261 whole entry, looked up): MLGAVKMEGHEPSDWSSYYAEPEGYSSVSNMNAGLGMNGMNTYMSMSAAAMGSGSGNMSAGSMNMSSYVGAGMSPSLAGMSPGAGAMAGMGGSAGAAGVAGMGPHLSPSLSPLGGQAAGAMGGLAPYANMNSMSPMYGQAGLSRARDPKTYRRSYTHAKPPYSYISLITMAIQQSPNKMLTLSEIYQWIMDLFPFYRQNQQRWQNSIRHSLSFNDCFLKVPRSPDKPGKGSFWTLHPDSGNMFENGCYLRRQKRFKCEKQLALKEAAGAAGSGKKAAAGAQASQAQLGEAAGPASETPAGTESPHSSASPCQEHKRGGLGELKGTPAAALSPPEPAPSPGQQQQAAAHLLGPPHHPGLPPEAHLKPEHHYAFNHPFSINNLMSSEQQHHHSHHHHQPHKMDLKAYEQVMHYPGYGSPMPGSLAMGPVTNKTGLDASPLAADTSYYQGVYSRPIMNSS
Hypoxia-inducible factor 1-alpha (Homo sapiens), sequence (Q16665 whole entry, looked up): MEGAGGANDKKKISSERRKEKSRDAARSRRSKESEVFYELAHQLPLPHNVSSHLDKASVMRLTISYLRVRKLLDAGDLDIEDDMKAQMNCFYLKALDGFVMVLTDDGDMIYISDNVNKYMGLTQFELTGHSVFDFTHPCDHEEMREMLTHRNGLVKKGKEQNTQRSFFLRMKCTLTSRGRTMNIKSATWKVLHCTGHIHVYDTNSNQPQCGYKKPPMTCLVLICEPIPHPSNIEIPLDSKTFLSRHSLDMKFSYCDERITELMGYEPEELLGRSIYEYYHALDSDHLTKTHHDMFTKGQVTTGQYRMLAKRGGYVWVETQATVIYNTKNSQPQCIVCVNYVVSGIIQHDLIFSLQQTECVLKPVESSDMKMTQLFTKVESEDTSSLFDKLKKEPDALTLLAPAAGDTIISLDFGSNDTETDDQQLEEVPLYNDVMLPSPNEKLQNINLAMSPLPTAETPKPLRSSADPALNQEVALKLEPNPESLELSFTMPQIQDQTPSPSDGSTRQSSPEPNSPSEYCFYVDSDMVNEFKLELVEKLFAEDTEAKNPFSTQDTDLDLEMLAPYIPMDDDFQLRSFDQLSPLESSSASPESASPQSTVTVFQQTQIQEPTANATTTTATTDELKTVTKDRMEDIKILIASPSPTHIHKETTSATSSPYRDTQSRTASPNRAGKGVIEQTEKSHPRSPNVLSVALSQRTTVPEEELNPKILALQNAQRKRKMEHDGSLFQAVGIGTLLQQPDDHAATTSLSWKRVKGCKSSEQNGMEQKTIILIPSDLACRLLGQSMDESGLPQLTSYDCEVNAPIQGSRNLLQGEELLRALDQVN
Bile acid receptor (Homo sapiens), sequence (Q96RI1 whole entry, looked up): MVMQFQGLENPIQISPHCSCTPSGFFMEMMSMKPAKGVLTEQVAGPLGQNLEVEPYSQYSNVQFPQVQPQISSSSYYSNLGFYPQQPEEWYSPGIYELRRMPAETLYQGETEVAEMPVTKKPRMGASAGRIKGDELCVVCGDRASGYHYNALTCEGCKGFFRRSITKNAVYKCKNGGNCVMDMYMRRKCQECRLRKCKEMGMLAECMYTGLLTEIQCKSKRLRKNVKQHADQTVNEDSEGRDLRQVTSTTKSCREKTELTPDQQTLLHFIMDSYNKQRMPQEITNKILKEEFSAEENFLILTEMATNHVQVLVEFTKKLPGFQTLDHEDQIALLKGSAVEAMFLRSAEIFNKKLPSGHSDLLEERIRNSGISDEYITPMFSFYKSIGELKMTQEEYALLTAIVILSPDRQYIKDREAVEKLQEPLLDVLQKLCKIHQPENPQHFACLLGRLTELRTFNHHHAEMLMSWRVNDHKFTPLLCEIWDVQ
Heat shock factor protein 1 (Homo sapiens), sequence (Q00613 whole entry, looked up): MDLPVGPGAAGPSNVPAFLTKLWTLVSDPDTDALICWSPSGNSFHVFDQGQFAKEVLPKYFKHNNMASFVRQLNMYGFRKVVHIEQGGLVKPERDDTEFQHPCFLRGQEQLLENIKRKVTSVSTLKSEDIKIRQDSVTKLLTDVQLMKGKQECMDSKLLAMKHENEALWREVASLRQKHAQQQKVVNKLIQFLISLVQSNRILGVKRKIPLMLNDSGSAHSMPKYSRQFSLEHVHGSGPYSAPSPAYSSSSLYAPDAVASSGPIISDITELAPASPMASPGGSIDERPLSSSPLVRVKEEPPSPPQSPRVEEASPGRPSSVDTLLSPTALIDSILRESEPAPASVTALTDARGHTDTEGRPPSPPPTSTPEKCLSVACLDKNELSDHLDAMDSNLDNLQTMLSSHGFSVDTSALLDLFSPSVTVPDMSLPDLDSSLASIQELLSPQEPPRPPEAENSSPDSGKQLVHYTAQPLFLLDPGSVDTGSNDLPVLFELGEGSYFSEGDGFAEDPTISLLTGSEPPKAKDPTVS

For `Nc1ccc([N+](=O)[O-])cc1Cl`, the result in [1], in experiment [2], in experiment [3], in experiment [4], in [5] and in experiment [6] was inactive. Besides, the compound was classed as inactive in experiment [7], in experiment [8], in experiment [9], in experiment [10], in [11] and in experiment [12]. Moreover, the compound was called inactive in experiment [13], in experiment [14], in experiment [15], in experiment [16], in [17] and in experiment [18]. For the same compound, the compound was called inactive in experiment [19].
For `O=[N+]([O-])c1ccc(Cl)c(Cl)c1`, the result in [1], in experiment [2], in experiment [3], in experiment [4], in [5] and in experiment [6] was inactive. The result in [7], in experiment [8], in experiment [9], in [10], in [11] and in experiment [12] was inactive. Besides, the result in [13], in experiment [15], in experiment [16], in experiment [17] and in [19] was inactive.
Take `NC(=O)C(F)(F)C(F)(F)F`: the outcome in experiment [1], in experiment [2], in experiment [3], in experiment [4], in [5] and in experiment [6] was inactive. Further, the result in [7], in experiment [8], in experiment [9], in experiment [10], in [11] and in [12] was inactive. Besides, the compound was classed as inactive in [13], in experiment [14], in experiment [15], in [16], in experiment [17] and in [19].
Consider `O=S(=O)(F)C(F)(F)C(F)(F)C(F)(F)C(F)(F)C(F)(F)C(F)(F)C(F)(F)C(F)(F)F`, for which the result in experiment [1], in experiment [2], in experiment [3], in [4], in [5] and in [6] was inactive. Besides, the outcome in [7], in [8], in [9], in experiment [10], in [11] and in experiment [12] was inactive. Also, the outcome in experiment [13], in [14], in [15], in experiment [16], in [17] and in experiment [19] was inactive.
Turning to `CCOS(=O)(=O)OCC`, the outcome in experiment [1], in experiment [2], in [3], in experiment [4], in experiment [5] and in experiment [6] was inactive. Besides, the outcome in experiment [7], in experiment [8], in experiment [9], in experiment [10], in [12] and in experiment [13] was inactive. Further, the result in experiment [14], in experiment [15], in experiment [16], in [17] and in [19] was inactive.
Regarding `CCCCc1ccccc1`, the result in [1], in experiment [2], in experiment [3], in [4], in [5] and in experiment [6] was inactive. Also, the compound was called inactive in experiment [7], in [8], in [9], in [10], in [11] and in [12]. The call in experiment [13], in experiment [14], in [15], in [17] and in experiment [19] was inactive. In experiment [16], the concentration at half-maximal activity (AC50) is 59.2 µM (active).
On to `O=P(Oc1ccccc1)(Oc1ccccc1)Oc1ccccc1`, for which the outcome in experiment [1], in experiment [2], in experiment [4], in experiment [6], in experiment [7] and in experiment [8] was inactive. Besides, the compound was called inactive in experiment [9], in experiment [12], in experiment [15], in experiment [16] and in experiment [17]. Also, the concentration at half-maximal activity (AC50) in experiment [3] was 33.4 µM (active); in [5] it was 9.81 µM (active); in [10], 53.3 µM (active); in [11], 26.6 µM (active); in experiment [13], 33.4 µM (active); in experiment [18], 53.4 µM (active). In addition, in [19], the AC50 was 33.4 µM (active).
For the compound `Nc1ccc2ccccc2c1`, the result in experiment [1], in [2], in [3], in experiment [4], in [5] and in experiment [6] was inactive. The outcome in experiment [7], in experiment [8], in [9], in [10], in experiment [13] and in experiment [15] was inactive. Moreover, the compound was classed as inactive in experiment [16], in experiment [17] and in experiment [19].
